Active and inactive are the calls of the source. The calls were made as follows: active = hit-call score of the fitted dose curve at least 0.9, where 1 is the maximum; inactive = score below 0.9.
Read-out: adenosine kinase (ADK) gene, ADK (gene 132)
Test: LTEA_HepaRG_ADK: Life Technologies and Expression Analysis (LTEA) Assay for adenosine kinase (ADK) gene using HepaRG (AID 2283471)
Settings: mRNA level, 48 h; actives raise or lower the signal
Experimental: LTEA_HepaRG is a cell based, multiplexed-readout assay that uses HepaRG, a human liver cell line, with measurements taken at 48 hours after chemical dosing on a 96-well plate.LTEA_HepaRG_ADK is one of 102 assay component(s) measured in the LTEA HepaRG cell culture assay. It is a marker of Steatosis.Data from the assay component LTEA_HepaRG_ADK was analyzed into 1 endpoint. This assay endpoint, LTEA_HepaRG_ADK, was analyzed with bidirectional fitting relative to DMSO as the negative control and baseline of activity. Using a type of inducible reporter, measures of mRNA induction for gain or loss-of-signal activity can be used to understand regulation of transcription factor activity. To generalize the intended target to other relatable targets, this assay endpoint is annotated to the kinase intended target family, where the subfamily is steatosis.
A total of 1060 chemcials from the ToxCast library were tested in eight-point concentration-response experiments. Cell culture and cytotoxicity assays were conducted at Thermo Fisher Scientific's Custom Services facility (Madison, WI). A single lot of human HepaRG cells (Thermo Fisher Scientific, Frederick, MD) was used for the cell culture experiments. 96-well format collagen type I coated plates of human HepaRG cells were prepared using established methods. Briefly, cryopreserved HepaRG cells were thawed, plated at a density of approximately 100,000 cells/well in HepaRG Thaw, Plate, and General Purpose media (HPRG770, Thermo Fisher Scientific), and incubated for 48 hours. 0.5% DMSO was selected as vehicle control to balance the requisite need of DMSO in HepaRG cultures to maintain differentiation (for example, baseline metabolism, proportions of hepatocytes vs. cholangiocytes), while enabling further hepatic receptor pathway activation (for example, PXR and CAR) in response to chemical exposure. 48 hours after plating, the culture medium was replaced with HepaRG Serum-Free Incudtion Media. Cells were exposed to each test chemical in duplicate and maintained in CO2 incubators for another 48 hours. Chemical plates were thawed to room temperature and 200x concentrations of treatment groups were prepared. 8-point conentration-reponse curves were made with the highest exposure at 100 uM, followed by half-log dilutions, all in 0.5% DMSO. Each test plate contained variouse controls, induction positive controls (1mM phenobarbital), cytotoxicity positive controls ([…] aflatoxin B1), vehicle controls (0.5% DMSO), and total lysis controls (0.5% DMSO). Cell morphology images were taken using an Essen IncuCyte FLR automated microscope, with six 96-well plates imaged in about 24 minutes. Images were captured and exported and JPEG files. Spent culture media was transfered to black-well plates for the LDH assay, and remaining media was sorted at -80 C for later use. Cells were treated with RLT buffer and frozen until shipped for gene expression analysis. Total RNA was isolated from the cell suspension in 75 uL of Buffer RLT (Qiagen, Germantown, MD 20874) by Quintiles/Expression Analysis (Durham, NC) using a custom isolation procedure. Total RNA from each plate well was transferred to a preamplification plate. Fluidigm's 96.96 Dynamic ArrayTM (Fluidigm, Amsterdam, the Netherlands) technology was used for gene expression analyses by quantitative reverse transcription polymerase chain reaction (qRT-PCR, performed by Quintiles/Expression Analysis, Durham, NC)89. Standard TaqManTM Assays (Applied Biosystems/ThermoFisher Scientific, Foster City, CA) were used to assess the expression of 93 genes selected based on their selectivity and sensitivity to important hepatic receptors known to be modulated by environmental chemicals; importance in human hepatocyte functionality; and hepatotoxicity. […]

Structure (SMILES)	outcome	AC50
C[C@]12CCC(=O)C=C1CC[C@@H]1[C@@H]2CC[C@]2(C)C(=O)CC[C@@H]12	inactive	–
O=C(NC(=O)c1cc(F)c(F)cc1Cl)Nc1cc(F)ccc1N1CCC(C(=O)O)CC1	inactive	–
c1cc2ccc3cccc4ccc(c1)c2c34	inactive	–
ClC1=C(Cl)[C@]2(Cl)[C@@H]3[C@@H](Cl)[C@H]4O[C@H]4[C@@H]3C1(Cl)C2(Cl)Cl	inactive	–
C=CC(=O)NCNC(=O)C=C	inactive	–
CCCCCCCCCC[N+](C)(C)CCCCCCCCCC	–	79.1 µM (active)
O=C(N[C@H]1CN2CCC1CC2)c1cc2ccoc2cn1	inactive	–
Oc1ccc(C(c2ccc(O)cc2)(C(F)(F)F)C(F)(F)F)cc1	–	81.6 µM (active)
CCC(C)c1cc([N+](=O)[O-])cc([N+](=O)[O-])c1O (stereo not given)	–	2.24 µM (active)
CCSC(=O)N(CC)C1CCCCC1	inactive	–
Cc1ccccc1CO[C@@H]1C[C@@]2(C(C)C)CC[C@]1(C)O2	inactive	–
Cc1cc(O)ccc1Cl	inactive	–
NS(=O)(=O)C(F)(F)C(F)(F)C(F)(F)C(F)(F)C(F)(F)C(F)(F)C(F)(F)C(F)(F)F	–	4.81 µM (active)
C[C@]12CCC(=O)C=C1CC[C@@H]1[C@@H]2CC[C@@]2(C)[C@H]1CC[C@]2(C)O	inactive	–
CCCCCCOC(=O)c1ccccc1C(=O)OCCCCCC	inactive	–
Cc1ccccc1O	inactive	–
CN(C)c1nc(=O)n(C2CCCCC2)c(=O)n1C	inactive	–
COc1ccc(O)c(C(C)(C)C)c1	inactive	–
ClC(Cl)=C(c1ccc(Cl)cc1)c1ccc(Cl)cc1	inactive	–
CCC(C)(c1ccc(O)cc1)c1ccc(O)cc1	inactive	–

Structure (SMILES)	outcome	AC50
O=NN(c1ccccc1)c1ccccc1	–	11.8 µM (active)
Oc1c(Cl)c(Cl)c(Cl)c(Cl)c1Cl	–	6.68 µM (active)
CC(C)C(=O)OCC(C)(C)C(OC(=O)C(C)C)C(C)C (stereo not given)	inactive	–
Nc1ccc(-c2ccc(N)cc2)cc1	inactive	–
Cc1cccc(C)c1N	inactive	–
Clc1ccc(Cl)cc1	inactive	–
CCCCCCCCOC(=O)c1ccccc1C(=O)OCCCCCCCC	inactive	–
Cc1ccccc1[N+](=O)[O-]	inactive	–
CN(C)CCO	inactive	–
COS(=O)(=O)OC	inactive	–
Clc1ccc(C(c2ccccc2Cl)C(Cl)(Cl)Cl)cc1 (stereo not given)	inactive	–
Cc1cc2c3c(c1)C(c1ccccc1)=N[C@@H](NC(=O)c1ccncc1)C(=O)N3CC2	inactive	–
Cc1cccc([N+](=O)[O-])c1	inactive	–
CCCN(CCC)N=O	inactive	–
ClC1=C(Cl)[C@]2(Cl)[C@@H]3[C@H]4C[C@H]([C@@H]5O[C@H]45)[C@@H]3[C@@]1(Cl)C2(Cl)Cl	inactive	–
Cc1cc(-c2ccc(N)c(C)c2)ccc1N	inactive	–
O=S(=O)(O)C(F)(F)C(F)(F)C(F)(F)C(F)(F)C(F)(F)C(F)(F)F	inactive	–
CC(c1ccc(O)cc1)(c1ccc(O)cc1)c1ccc(O)cc1	–	75.7 µM (active)
CC#Cc1cc(C)nc(Nc2ccccc2)n1	inactive	–
Clc1ccc(C(Cl)(Cl)Cl)cc1	inactive	–

— PubChem BioAssay (EPA / NIEHS)
